High-throughput results as filed in PubChem.
This is a sample that favours compounds with a hit; in the whole collection about 3.3% have one here.
PI5P4K alpha inh: qHTS for Inhibitors of phosphatidylinositol 5-phosphate 4-kinase (PI5P4K) | PI5P4Kalpha enzyme, ADP-Glo luminescence, 60 min; stronger effect = lower value | max response, % | AID 652105, 2013 | hit rate 1.2% among 330,000; active = max response of -50% or lower; inconclusive = between -30% and -50%; inactive = -30% or higher; note: value at the top dose of about 77 µM
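PI5P4Kalpha ADP-Glo assay; 5 microM ATP final; 60 min RT reaction; HEPES pH 7.4/EGTA/CHAPS, 5% DMSO; controls lacking substrate or enzyme; luminescent end-point.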
PLK1 PBD block: qHTS for Inhibitors of PLK1-PDB (polo-like kinase 1 - polo-box domain): Primary Screen; hit rate 2.8% among 360,000; Potency, µM, for the others: max response, negative = inhibition, hits mostly inhibitors; Plk1 PBD binding of FITC phosphopeptide, fluorescence polarization; Serine/threonine-protein kinase PLK1 (Homo sapiens), P53350; note: potency is the fitted concentration of half-maximal effect; series mostly up to about 57 µM; nearly all actives have a fitted effect of over 65% in size
USP2a block: qHTS Assay for Inhibitors of Ubiquitin-specific Protease USP2a Using CHOP2 as the Reporter. USP2 core, Ub-CHOP2 coupled fluorogenic reporter, 485/531. AID 463254, 2010. Potency, µM (titrated, usually from 38.3 µM), without a hit: at the top dose activity change, negative = inhibition, hits mostly inhibitors. hit rate 0.01% among 330,000;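 note: potency is the fitted concentration of half-maximal effect; plate controls were DMSO wells for no effect and full inhibition by NEM control for full effect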
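USP2 core (10nM final) preincubated 30min RT with compound in 20mM Tris-HCl pH 8.0, 2mM CaCl2, 2mM beta-mercaptoethanol, 0.05% CHAPS; 25nM Ub-CHOP2 plus 25nM reporter substrate added, fluorescence (Ex485/Em531) read after 60min.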
WRN inhibitor: qHTS for Inhibitors of WRN Helicase. hit rate 0.46% among 360,000. Bifunctional 3'-5' exonuclease/ATP-dependent helicase WRN (Homo sapiens), Q14191. Potency, µM (titrated, usually from 114 µM), inactives show at the highest dose activity change, negative = inhibition, actives largely listed as inhibitors. WRN helicase unwinding, fluorescent forked duplex, kinetic; note: potency is the fitted concentration of half-maximal effect; nearly all actives have a fitted effect of over 55% in size
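WRN at 20 nM final was preincubated with compound for 15 min at room temperature; reaction started with 100 nM forked duplex oligonucleotide carrying fluorophore and quencher plus 2 mM ATP (final). Unwinding followed kinetically by red fluorescence (ex 525/em 598 nm).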
USP1-UAF1 inh: Inhibitors of USP1/UAF1: Primary Screen. AID 743255, 2014. recombinant USP1/UAF1, Ub-Rhodamine cleavage fluorescence. Potency, µM (doses to about 57.1 µM), inactives show at the highest dose activity change, negative = inhibition, most hits filed as inhibitors. Ubiquitin carboxyl-terminal hydrolase 1 (Homo sapiens), O94782. hit rate 0.23% among 390,000; note: potency is the fitted concentration of half-maximal effect; nearly all actives have a fitted effect of over 60% in size
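USP1/UAF1 complex (1 nM) preincubated 15 min at room temperature with compound, then Ub-Rho substrate (150 nM final) added. Kinetic fluorescence at 480/540 nm over 6 reads at 60 s intervals; 50 mM HEPES pH 7.8, 0.5 mM EDTA, 0.1 mg/ml BSA, 1 mM TCEP, 0.01% Tween-20.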
ADP-Glo counter: qHTS for Inhibitors of PI5P4K: ADP-Glo counter assay; 1,100 tested, under 10 active; AID 743285, 2014; Potency, µM (series often up to 76.9 µM), inactives show top-dose activity change, negative = inhibition, hits mostly inhibitors; ADP-Glo detection counter-screen, luciferase luminescence, no enzyme; shares compounds with PI5P4K alpha inh
* = called active by the depositor; ? = inconclusive; nt = no result given; [ ] = remark or other dose. Unless noted, calls come from the whole dose curve; as a rule, active = well fitted curve in the direction sought with a large enough effect; inconclusive = small, poorly fitted or top-dose-only effect, or another doubt; inactive = no such curve, though single readings can be large; an effect the other way counts as inactive or inconclusive. Unless noted, % is set by controls: 0 for no effect and ±100 for the full control effect.

SMILES | PI5P4K alpha inh | PLK1 PBD block | USP2a block | WRN inhibitor | USP1-UAF1 inh | ADP-Glo counter
CCOC(=O)Cc1csc(NC(=O)Cc2cccs2)n1 | -58* | -13% | 2% | -17%[57.1 µM] | -18% | 0%
COc1ccc(NC(=O)c2nnn(-c3ccc(C(C)C)cc3)c2C)c(OC)c1 | nt | nt | nt | nt | 1% | nt
COCCNC(=O)C1Cc2c(-c3ccc(NC(C)=O)cc3)ccnc2O1 (stereo unspecified) | -66* | -3% | nt | 0% | nt | 2%
O=C(O)c1cc(-c2ccc(-c3c(-c4ccc5c(c4)OCO5)noc3-c3ccsc3)cc2)nc2ccccc12 | -71* | 17µM* | 3% | ? | ? | 0%
CCCCCCCCN1C(=O)[C@H](CC(=O)NCc2ccc(C)o2)C[C@@]2(C(=O)OC)CC(C)(C)CC=C12 | -51* | -13% | nt | -4% | nt | -1%
COc1ccc(-c2cnc(C)o2)cc1S(=O)(=O)Nc1ccc(F)cc1F | nt | nt | nt | nt | -20% | nt
CCCCCCSC1=C(C#N)C(c2ccccc2)CC(=O)N1 (stereo unspecified) | nt | -5% | 2% | -6% | -12% | nt
CC(=O)Oc1ccc(C(=O)Nc2cccc(C(=O)c3ccc(C)c(C)c3)c2)cc1 | -57* | 0% | 0% | -12% | -26% | -7%
CCN(Cc1nc(-c2ccc(OC)c(OC)c2)no1)S(=O)(=O)c1ccc(OC)cc1 | nt | nt | nt | nt | -7% | nt
COc1cccc(NC(=O)C(=O)NCCc2csc(-c3ccc(C(F)(F)F)cc3)n2)c1 | nt | nt | nt | nt | -8% | nt
O=C(COc1ccc(Br)cc1)Nc1ccc(C(=O)Nc2ccccc2C(=O)O)cc1 | -58* | ? | 0% | ? | -21% | 4%
COc1ccccc1N1C(=O)C2C3C=CC(CC3)C2C1=O (stereo unspecified) | 1 | -13% | 1% | 19% | -16% | nt
CC(C)C(=O)N1CCN(c2ccccc2NC(=O)c2ccco2)CC1 | -59* | -6% | -3% | -15% | -8% | 2%
Cc1ccccc1N1CC(C(=O)Nc2nnc(SCC(=O)Nc3nccs3)s2)CC1=O (stereo unspecified) | ? | -25% | 3% | -29% | -3% | -9%
Clc1ccc2nc(CSc3nc4ccccc4o3)cn2c1 | -83* | -10% | 2% | -3% | -5% | -7%
COc1ccc(/C=N/NC(=O)CCN2CCN(c3ccccc3)CC2)c(OC)c1OC | 2 | -2% | -2% | 2% | -7% | nt
CC(C)C(=O)Nc1nnc(NC(=S)Nc2ccccc2)s1 | -56* | ? | 1% | -3% | -16% | -9%
COc1ccc(OC)c([N+](=O)[O-])c1C(N)=O | -65* | ? | 2% | ? | -23% | -10%
Cc1cccc(-n2c(=S)[nH]c3sc4c(c3c2=O)CCc2ccccc2-4)c1 | -77* | 3µM* | -2% | ? | -13% | 0%
Cc1nnc(-c2ccccc2)nc1N(C)C | -68* | -3% | 2% | 4% | -16% | -2%
CCOc1ccc(NC(=O)CCS(=O)(=O)c2ccc(Br)s2)cc1 | nt | nt | nt | nt | -13% | nt
Cc1ccc(C)c(-n2c3nc(=O)[nH]c(=O)c-3cc3cc([N+](=O)[O-])ccc32)c1 | -65* | 7.5µM* | 4% | 79µM* | ? | 5%
COc1cccc(NC(=O)CN(C)C(=O)c2cc3c(s2)CCC3)c1 | -71* | -27% | 0% | ? | -17% | -3%
Cc1cc(NC(=O)CSc2nc3[nH]c(=O)cc(O)c3s2)ccc1Br | -58* | -12% | -1% | -24% | -23% | -5%
O=S(=O)(Nc1ccc(-c2nc3cccnc3s2)cc1)c1ccc(Cl)s1 | -62* | -7% | -1% | 0% | -15% | -5%
SMILES | PI5P4K alpha inh | PLK1 PBD block | USP2a block | WRN inhibitor | USP1-UAF1 inh | ADP-Glo counter
Cn1nnnc1SCCNCc1ccccc1OCc1ccc(Cl)cc1Cl | nt | nt | nt | nt | 4% | nt
COc1ccc(C2=NOC(C(=O)NCc3ccccn3)C2)cc1OC (stereo unspecified) | -53* | -2% | 1% | -7% | -10% | 3%
CCN(c1cc(C)cc(C)c1)S(=O)(=O)c1nnc(NC(=O)c2ccccc2C)s1 | nt | nt | nt | nt | -24% | nt
CC1/C(=C\c2ccc(Cl)cc2)C(=O)C2CC1C2(C)C (stereo unspecified) | 1 | 2% | -8% | -8% | -21% | nt
OCc1ccccc1CNCc1ccccc1 | nt | -6% | 0% | -1%[57.1 µM] | -10% | nt
Cc1c(Cl)cccc1NC(=O)Cn1nnc(C(=O)NCc2cccs2)c1N | ? | -4% | 1% | ? | -6% | -7%
CSc1cccc(NC(=O)c2cnn3ccccc23)c1 | -63* | -13% | 0% | -10% | -13% | -1%
CCS(=O)(=O)N1CCN(c2ccc(C(=O)NC34CC5CC(CC(C5)C3)C4)cc2[N+](=O)[O-])CC1 | -5 | -3% | 2% | 7% | -17% | nt
O=C(N/N=C/c1c(O)n(-c2ccccc2Cl)c(=O)c2ccccc12)c1cccnc1 | -19 | 38% | 8% | -8%[11.6 µM] | ? | nt
O=c1c2ccccc2n(Cc2ccccc2F)c(=O)n1-c1cccc(F)c1 | nt | nt | nt | nt | -21% | nt
CCn1c(SCC(=O)NC(=O)NCc2ccco2)nc2sc(C)c(C)c2c1=O | -51* | -9% | 0% | ? | -3% | 1%
Cc1nc(S(=O)(=O)N2CCN(c3cccc(Cl)c3)CC2)cn1C | nt | nt | nt | nt | -31% | nt
COc1ccc(CNC(=O)c2cc(-c3ccc(C)c(C)c3)n[nH]2)cc1 | nt | nt | nt | nt | -1% | nt
Cc1nn(CCCC(=O)NCc2cccc(Cl)c2)c(=O)c2c1sc1ccccc12 | nt | nt | nt | nt | -18% | nt
CC(C)c1ccc(S(=O)(=O)/N=C2/C=CC(=O)c3ccccc32)cc1 | nt | nt | 3% | nt | nt | nt
COc1ccc(Cl)cc1NC(=O)CSc1nc2sccc2c(=O)[nH]1 | -53* | ? | -7% | -21% | -26% | 2%
Cc1c(C(=O)Nc2ccc3c(c2)OCCO3)sc2ncnc(N3CCCCC3C)c12 (stereo unspecified) | nt | 0% | 2% | -8%[57.1 µM] | -26% | -3%
